In PubChem BioAssay AID624481 (The Scripps Research Institute Molecular Screening Center, 2012):
A number with no mark means an inactive call. Active and inactive are the calls of the source. No stated cut-off is given here; in the data, active means inhibition above about 50%; inactive means the rest.

molecular target: Prolyl endopeptidase-like (Mus musculus) (UniProt Q8C167); assay: mouse PREPL enzyme inhibition by screening hits – biochemical, gel-based competitive ABPP, fluorescence, HTS hits, PREPL inhibitor project (AID 624481); settings: purified mouse PREPL, at 20 µM, hits give high values
Sequence (Q8C167 whole entry, looked up): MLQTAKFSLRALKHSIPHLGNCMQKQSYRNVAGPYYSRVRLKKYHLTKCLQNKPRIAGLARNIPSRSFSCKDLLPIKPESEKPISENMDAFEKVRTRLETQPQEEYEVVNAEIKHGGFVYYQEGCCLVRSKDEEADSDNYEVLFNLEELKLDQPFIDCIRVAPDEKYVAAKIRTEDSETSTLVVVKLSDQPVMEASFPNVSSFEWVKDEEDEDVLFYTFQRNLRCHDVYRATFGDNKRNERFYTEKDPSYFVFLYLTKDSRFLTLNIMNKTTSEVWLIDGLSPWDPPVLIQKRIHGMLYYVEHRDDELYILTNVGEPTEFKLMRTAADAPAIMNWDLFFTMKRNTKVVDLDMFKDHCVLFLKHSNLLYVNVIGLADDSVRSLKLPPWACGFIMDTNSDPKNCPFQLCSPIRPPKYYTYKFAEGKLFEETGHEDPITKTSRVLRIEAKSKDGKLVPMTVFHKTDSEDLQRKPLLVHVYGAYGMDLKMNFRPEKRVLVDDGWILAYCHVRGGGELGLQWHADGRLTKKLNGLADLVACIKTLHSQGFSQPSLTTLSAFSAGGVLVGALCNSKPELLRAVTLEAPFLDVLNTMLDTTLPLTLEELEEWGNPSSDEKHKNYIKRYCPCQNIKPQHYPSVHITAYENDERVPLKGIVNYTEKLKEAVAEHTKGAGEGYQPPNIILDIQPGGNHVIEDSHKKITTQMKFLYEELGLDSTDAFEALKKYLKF

In order of rising inhibition:
1. CN(C)c1ccc(NC(=O)c2cccc(C(=O)Nc3ccc(N(C)C)cc3)n2)cc1  -170%
2. C#CCOCCOCCOCCNc1nc(N2CCN(C(=O)C(Cc3cc4ccccc4[nH]3)n3cc(C(N)C(C)CC)nn3)CC2)nc(N2CCN(C(=O)C(Cc3cc4ccccc4[nH]3)n3cc(C(N)C(C)CC)nn3)CC2)n1 (configuration not stated)  -161%
3. CC(C)NCC(O)Cn1c2c(c3ccccc31)CCc1c-2cnn1-c1ccccc1 (configuration not stated)  -123%
4. C#CCOCCOCCOCCNc1nc(N2CCN(C(=O)[C@H]([C@@H](C)CC)n3cc([C@@H](N)Cc4ccc(O)cc4)nn3)CC2)nc(N2CCN(C(=O)[C@H](Cc3cc4ccccc4[nH]3)n3cc([C@@H](N)CC(C)C)nn3)CC2)n1  -105%
5. C#CCOCCOCCOCCNc1nc(N2CCN(C(=O)CCCCCCCCCCNC(=O)Cn3cc(CCCCCN)nn3)CC2)nc(N2CCN(C(=O)CCCCCCCCCCNC(=O)Cn3cc(CCCCCN)nn3)CC2)n1  -99%
6. CCN(CC)c1ccc(-c2sc(Nc3ccccc3)n[n+]2-c2ccc(F)cc2)cc1  -94%
7. CCn1c2ccccc2c2cc(CNCc3ccc(OC)cc3OC)ccc21  -93%
8. COc1cc(NC(=O)CN2CCN(c3ccccc3F)CC2)c(C)cc1[N+](=O)[O-]  -92%
9. CN1CCN(CCCN2c3ccccc3Sc3ccc(Cl)cc32)CC1  -90%
10. CC(C)C[C@@H]1CN=C(N)N1C[C@@H]1CCCN1C[C@@H](C(C)C)N1C[C@@H](Cc2ccccc2)N(CCc2ccc(Cl)c(Cl)c2)C1=N  -72%
11. CCC[C@@H](CN1CCC[C@H]1CN1C(N)=NC[C@H]1C(C)C)N1C[C@@H]([C@H](C)CC)N(CCCC2CCCC2)C1=N  -68%
12. C#CCOCCOCCOCCNc1nc(N2CCN(C(=O)CCCCCCCCCCNC(=O)[C@H]([C@@H](C)CC)n3cc(CCCCCN)nn3)CC2)nc(N2CCN(C(=O)CCCCCCCCCCNC(=O)[C@H](CO)n3cc(CCCCCN)nn3)CC2)n1  -61%
13. Oc1ccc(Nc2nc(N3CCCC3)c3ccccc3n2)cc1  -60%
14. Oc1cc(Nc2ccncc2)cc2cccnc12  -59%
15. CC(C)n1cnc2c(NCc3ccccc3)cc(OCC3CCN(C)CC3)cc21  -49%
16. Clc1ccc(-c2csc(=Nc3cccnc3)n2CCCn2ccnc2)cc1Cl  -41%
17. Cc1ccc(C2CC(c3cccc(C)c3)n3nc(N)nc3N2)cc1 (configuration not stated)  -40%
18. O=C1N/C(=C/c2ccc(N3CCOCC3)cc2)C(=O)N1Cc1ccc(F)cc1  -30%
19. COc1ccccc1-[n+]1c(C)cc(/C=C2\Sc3ccccc3N2C)cc1C  -27%
20. C=CC[n+]1c(/C=C2\C=Cc3cc(C)ccc3N2CC)ccc2ccccc21  -26%
21. COc1ccc(CCNC(=O)c2cc3c(=O)n4ccccc4nc3n(CCCN3CCOCC3)c2=N)cc1  -26%
22. Nc1cc([N+](=O)[O-])cc2oc(-c3ccccc3)cc12  -25%
23. Cc1ccc2nc(-c3ccccn3)c(NC3CCCC3)n2c1  -23%
24. COc1ccc2nc(C)cc(NN=Cc3cccc(OC)c3O)c2c1  -23%
25. COc1ccc(C2CC(c3cccc(OC)c3)n3nc(N)nc3N2)cc1 (configuration not stated)  -18%
26. CC(=NNc1nc2ccccc2[nH]1)c1cc2ccccc2o1  -17%
27. COc1ccc(-c2c(-c3ccccc3)c(C(=O)C(=O)NCCCN(C)C)n3ccc4cc(OC)c(OC)cc4c23)cc1OC  -15%
28. Cc1cc(OCC(=O)Nc2ccc(N3CCN(C)CC3)cc2)ccc1Cl  -14%
29. O=C(Nc1ccc2c(c1)OCCO2)c1cccc2nc3ccccc3nc12  -12%
30. Nc1[nH]n2c(=O)c3c(nc2c1N=Nc1ccc(Cl)cc1)CCCC3  -12%
31. COc1ccc(-[n+]2c(C)cc(/C=C3\Sc4ccccc4N3C)cc2C)cc1  -11%
32. CCN1CCN(c2ccc(NC(=O)COc3ccc(Cl)cc3C)cc2)CC1  -7%
33. COc1ccc(OCC(=O)NNc2c3ccccc3nc3ccccc23)cc1  -2%
34. COc1cc(-c2nnc3sc(Cc4ccc(Cl)cc4)nn23)cc(OC)c1OC  14%
35. C(=NNc1nc2ccccc2[nH]1)c1c[nH]c2ccccc12  36%

In the case of COc1cccc(N=Nc2c(N)[nH]n3c(=O)c4c(nc23)CCCC4)c1, the inhibition is reported as 93% (active).
CCN1/C(=C\c2ccc3ccccc3[n+]2CC)Sc2cc(C)ccc21 was tested, and the inhibition was 50% (active).
